Article PMC4336329 (PLoS ONE, 2015)
In all, about 310,000 compounds went through this assay and about 14,000 (4.5%) showed an effect of 50% or more. Effects have a minus sign here. For the sample, strong results were picked, then their nearest neighbours and some compounds at random.

target: human ether-à-go-go-related gene (hERG) potassium channel (human, UniProt Q12809); assay: primary screen, population patch clamp on CHO cells stably expressing hERG; higher = less effect of the substance
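Further: peak tail current of the secondary pulse compared with the same well before compound.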

human ether-à-go-go-related gene (hERG) potassium channel, sequence (Q12809 whole entry, looked up): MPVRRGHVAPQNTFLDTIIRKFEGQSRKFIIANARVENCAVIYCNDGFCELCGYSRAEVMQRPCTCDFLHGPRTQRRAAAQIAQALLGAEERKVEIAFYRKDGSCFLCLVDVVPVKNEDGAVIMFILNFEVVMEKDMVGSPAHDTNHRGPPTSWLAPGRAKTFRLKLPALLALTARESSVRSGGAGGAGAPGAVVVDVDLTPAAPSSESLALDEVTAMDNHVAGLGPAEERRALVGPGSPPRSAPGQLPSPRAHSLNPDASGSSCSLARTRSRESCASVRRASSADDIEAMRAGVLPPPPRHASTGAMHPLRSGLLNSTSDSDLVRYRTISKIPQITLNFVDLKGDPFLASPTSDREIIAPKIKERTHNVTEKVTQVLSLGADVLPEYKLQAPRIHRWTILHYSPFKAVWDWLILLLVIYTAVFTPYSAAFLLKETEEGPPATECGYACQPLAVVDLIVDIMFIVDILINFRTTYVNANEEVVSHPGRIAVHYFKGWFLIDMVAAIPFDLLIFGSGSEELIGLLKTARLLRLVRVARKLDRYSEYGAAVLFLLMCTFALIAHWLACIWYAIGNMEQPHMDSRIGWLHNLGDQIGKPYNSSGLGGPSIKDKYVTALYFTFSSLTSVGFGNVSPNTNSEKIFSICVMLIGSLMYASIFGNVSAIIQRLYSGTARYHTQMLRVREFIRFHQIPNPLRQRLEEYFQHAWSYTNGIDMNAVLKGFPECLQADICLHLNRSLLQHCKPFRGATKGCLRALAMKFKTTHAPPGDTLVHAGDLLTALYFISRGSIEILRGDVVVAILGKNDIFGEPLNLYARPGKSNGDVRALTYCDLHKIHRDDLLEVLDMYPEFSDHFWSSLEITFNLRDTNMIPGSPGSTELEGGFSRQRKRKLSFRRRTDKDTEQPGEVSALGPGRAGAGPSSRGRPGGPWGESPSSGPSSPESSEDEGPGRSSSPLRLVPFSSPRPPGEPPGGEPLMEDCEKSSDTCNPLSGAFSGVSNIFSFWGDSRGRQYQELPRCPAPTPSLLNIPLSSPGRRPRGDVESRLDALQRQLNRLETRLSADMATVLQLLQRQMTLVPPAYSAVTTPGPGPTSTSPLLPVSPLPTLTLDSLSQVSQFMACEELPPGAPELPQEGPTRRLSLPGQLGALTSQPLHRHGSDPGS

| SMILES | hERG current change (%, negative = inhibition) at 10uM [%] |
| --- | --- |
| Cc1cc(C)n(C(=O)c2cccc(S(=O)(=O)N3CCCC3)c2)n1 | 6.46 |
| O=C(c1nc2ccccn2c1CNCCCn1cccn1)N1CCCC1 | -12.1 |
| CC(C)(C)c1ccc(C(=O)Oc2ccc3c(c2)OCC3=O)cc1 | 2.55 |
| Cc1ccc(C2CC(=O)NC(SCCC(C)C)=C2C#N)cc1 (centres unmarked) | -10.6 |
| COc1ccc(-c2cc(C(=O)OCC(=O)N3CCCC3)c3ccccc3n2)cc1 | -19.1 |
| NC(=S)N/N=C/c1ccc(C(F)(F)F)cc1 | 11 |
| COc1ccc(CNC(=O)COC(=O)[C@H](Cc2c[nH]c3ccccc23)NC(=O)c2cccs2)cc1 | -0.701 |
| CC(C)c1ccccc1OCCCCCN1CCOCC1 | -13.5 |
| O=C(CN1CCN(Cc2ccccc2F)CC1)Nc1ccccc1Cl | -27.6 |
| Cc1cccn2c(CNCC3OCCc4ccccc43)c(C(=O)N3CCCCC3)nc12 (centres unmarked) | -19.5 |
| O=C(Nc1cc(S(=O)(=O)N2CCCCC2)ccc1N1CCCCC1)c1ccncc1 | -52.4 |
| Cn1nc(C(C)(C)C)c([N+](=O)[O-])c1C(=O)N1CCOCC1 | 17.3 |
| COc1ccc(-c2nn(C)c(=O)c3ccccc23)cc1CNC(=O)C1CCCCC1 | -56.3 |
| CC(C)n1cc(CN2CCC(C(=O)Nc3cccc(-c4cccc(Cl)c4)c3)CC2)cn1 | -85.1 |
| CCCn1c(O)c(CN2CCCCC2)c(C)c(C#N)c1=O | 15.5 |
| CCOC(=O)C1CCN(C(=O)c2ccc3c(c2)OCO3)CC1 | -5.29 |
| Cn1c(CN2CCOCC2)nc2cc(NC(=O)c3ccc(Cl)cc3)ccc21 | -34.2 |
| O=C(C1=C[C@@H](c2ccc(C(F)(F)F)cc2)C[C@@H](OCCCCO)O1)N1CCOCC1 | -3.65 |
| CN1CCN(CCCNC(=O)c2ccc(CSCc3cccc(Cl)c3)o2)CC1 | -40.2 |
| CC(=O)O.CC(=O)Oc1ccc2c(c1)OC(c1ccccc1)CC21CC(C)(C)NC(=O)N1 (centres unmarked) | 3.82 |

| SMILES | hERG current change (%, negative = inhibition) at 10uM [%] |
| --- | --- |
| Cn1cc(Cl)nc1C(O)c1ccccc1 (centres unmarked) | 7.21 |
| COc1ccccc1NCc1ccc([N+](=O)[O-])s1 | -47.7 |
| Nc1c(Cl)ncnc1NCC(O)CO (centres unmarked) | 17.7 |
| Cc1cccc(NC(=O)CCC(=O)c2cccs2)n1 | 12 |
| CCN(CC)C(=O)N1CCN(C(=O)N2CCOCC2)CC1 | 29.8 |
| Cc1ccc(OC(C)C(=O)N2CCCc3ccccc32)cc1 (centres unmarked) | -16.3 |
| Brc1ccc2c(c1)OCCOCCOCCOCCOCCO2 | -76.4 |
| CCSc1nnc(NC(=O)c2cccs2)s1 | -8.23 |
| COc1ccc(Cl)cc1N(CC(=O)NC1CC1)S(=O)(=O)c1ccc(C)c([N+](=O)[O-])c1 | 11.9 |
| COc1ccc(OCC(=O)NNC(=O)C2CCN(c3ncnc4sc(C)c(C)c34)CC2)cc1 | -52.5 |
| CC(NC(=O)Nc1ccc([N+](=O)[O-])cc1)C(c1cccs1)N1CCCC1 (centres unmarked) | -60.1 |
| COc1ccc(N2CCN(c3ncnc4sc(C(=O)NCC5CCCO5)c(C)c34)CC2)cc1 (centres unmarked) | -63.4 |
| CCCCCCCSc1cc(OC)c(CCNC)cc1OC.O=C(O)/C=C\C(=O)O | -41.3 |
| COC(=O)C1=C(C(=O)OC)[C@@H]2N(C)c3ccccc3[C@@]23C[C@@H](C(=O)OC)N(C(=O)C2CCC2)C3=N1 | -29.7 |
| O=C(NCC(=O)N(c1ccccc1)C(C(=O)NC1CCCCC1)c1ccncc1)c1ccco1 (centres unmarked) | 5.92 |
| O=C(CN1CCOCC1)Nc1ccc2c(c1)OCCO2.O=C(O)C(=O)O | 15 |
| Cc1nn(Cc2ccccc2)c(Cl)c1C(=O)OCC(=O)NC(=O)NC12CC3CC(CC(C3)C1)C2 | 11.5 |
| CCOc1cccc(-c2nn3c(-c4cc(C)[nH]n4)nnc3s2)c1 | -58.2 |
| CCC1C(=O)C(CC)C(c2ccccc2)NC1c1ccccc1 (centres unmarked) | 11.9 |
| CC(=O)Nc1ccc(C2=NN(c3ccccc3)C(c3cccs3)C2)cc1 (centres unmarked) | 7.7 |

| SMILES | hERG current change (%, negative = inhibition) at 10uM [%] |
| --- | --- |
| O=C(CN(Cc1ccc2c(c1)OCO2)C(=O)CNC(=O)c1ccco1)NC1CCCCC1 | -7.83 |
| Cc1ccccc1Nc1nc(-c2sc(NC(=O)c3ccco3)nc2C)cs1 | 23.6 |
| O=C(Nc1nnc(S(=O)(=O)N2CCOCC2)s1)c1ccccc1Br | 4.05 |
| CCN(CC(=O)Nc1ccc(Br)cc1)C(=O)Cc1cccc(F)c1 | -17.4 |
| CC(C)c1ccc(S(=O)(=O)N2CCN(C(=O)CN3C(=O)NC(C)(c4ccccc4)C3=O)CC2)cc1 (centres unmarked) | -31.6 |
| COc1ccc(N(CC(=O)Nc2cc(C)on2)S(=O)(=O)c2ccc(Cl)cc2)cc1 | 9.89 |
| Cc1cccc(OCCNc2cc(N3CCOCC3)ccc2[N+](=O)[O-])c1 | -12.8 |
| C[n+]1ccccc1C1CCCC/C1=N\Nc1ccc([N+](=O)[O-])cc1[N+](=O)[O-].[I-] (centres unmarked) | -11.8 |
| COc1ccc(NS(=O)(=O)c2cc3c(cc2C)N(C)CCO3)c(OC)c1 | 1.28 |
| COc1ccc(CNn2c(-c3cccc(C)c3)nc3ccccc3c2=O)cc1OC | -73.6 |
| COc1ccc(NC(=O)CSc2nc3c(c(-c4cccs4)c2C#N)CN(C)CC3)cc1OC | 1.65 |
| Cc1cccn2cc(CCNS(=O)(=O)c3ccc([N+](=O)[O-])cc3)nc12 | -22.7 |
| COc1cccc(CN2CCCC(N3CCc4ccccc4C3)C2)c1O (centres unmarked) | -17.7 |
| CCn1cc(CNC(=O)C2CCC(=O)N(Cc3ccccc3F)C2)cn1 (centres unmarked) | 8.25 |
| O=C1CC(c2ccccc2)CCc2sccc2N1 (centres unmarked) | -5.86 |
| O=C(c1cc(-c2ccc(Cl)s2)nc2ccccc12)N1CCCC1 | 4.92 |
| CCOc1cccc(CN2CCCC(N3CCc4ccccc4C3)C2)c1O (centres unmarked) | -52.9 |
| CC(=O)Nc1ccc(-c2csc(Nc3ccc(S(N)(=O)=O)cc3)n2)cc1 | -1.99 |
| COc1nc(OC)nc(N2CCC(C(=O)NCc3ccco3)CC2)n1 | -18.3 |
